Among the data in PubChem BioAssay are growth inhibition, inhibition and outcome values, retold here.

Assay [1] in a line: antimalarial activity against Dd2 strain (AID 2302;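 active means growth inhibition above 50% at the single 2 µM test dose, taken to imply half-maximal potency below 2 µM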;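 further: 0% = DMSO untreated growth and 100% = chloroquine plus artemisinin killed control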). To be noted: P. falciparum Dd2 in RBCs, LDH growth readout, 72 h; at 2 µM; hits give high values.
The nature of assay [2]: HepG2 cytotoxicity, primary screen, cytotoxicity control for P. falciparum antimalarial project, cell-based, ATP luminescence (AID 2303;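 active means inhibition above 50%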;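 further: 0% = DMSO wells and 100% = digitonin-killed cells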). To be noted: HepG2 viability, 24-48 h, at 10 µM, hits give high values.
The target of assay [3] is L-lactate dehydrogenase (Plasmodium falciparum (isolate CDC / Honduras)) (UniProt Q27743). Description: PfLDH activity inhibition – cell lysate, 3D7 strain, counter-screen for P. falciparum growth inhibition project (AID 2304).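 Further: 0% = vehicle and 100% = reference inhibitor.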 To be noted: P. falciparum 3D7 crude extract, LDH APAD/NBT absorbance; at 2 µM; hits give high values. (In general: Counterscreens check selectivity or assay interference.)

Assay [4] is described as follows: inhibition of 3D7 malaria parasite growth – strain 3D7 (AID 2306).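 Further: 0% = DMSO wells and 100% = chloroquine plus artemisinin control wells.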 To be noted: P. falciparum 3D7 erythrocytic growth, LDH absorbance, 72 h; at 2 µM; hits give high values.
Assay [5] deals with Calcium-dependent protein kinase 1 (Plasmodium falciparum (isolate 3D7)) (UniProt P62344). The assay can be described thus: PfCDPK1 kinase inhibitors, biochemical, TCAMS library (AID 1159585; cut-off not given, nearly all actives have IC50 up to about 0.98 µM;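 further: inhibitors leave more ATP so luminescence rises with inhibition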). The conditions noted are these: recombinant PfCDPK1, Kinase-Glo ATP depletion luminescence. A general note: Kinase-Glo reads ATP consumption through a luciferase reaction.
The target of assay [6] is Plasmodium falciparum protein kinase 6 (PK6, PF3D7_1337100) (UniProt Q8IDW1). Description: PfPK6 kinase inhibitors, biochemical, TCAMS library (AID 1159586). To be noted: recombinant PfPK6, Kinase-Glo ATP depletion luminescence.
Assay [7] has as its target Protein kinase 7 (PK7), Plasmodium falciparum 3D7 (PF3D7_0213400) (UniProt Q7YTF7). Description: inhibition of Plasmodium PK7 catalytic activity – biochemical, TCAMS antimalarial set, Kinase-Glo luminescence (AID 1159587). The conditions noted are these: recombinant PfPK7, Kinase-Glo ATP depletion luminescence.
In assay [8] the target is Calcium-dependent protein kinase 4 (Plasmodium falciparum (isolate 3D7)) (UniProt Q8IBS5). Description: PfCDPK4 kinase inhibitors, biochemical, TCAMS library (AID 1159588; cut-off not given, nearly all actives have IC50 up to about 0.91 µM). The conditions noted are these: recombinant PfCDPK4, Kinase-Glo ATP depletion luminescence.

A number with no mark means an inactive call. For some of these results: Entries with a potency or affinity are not part of this list. Active and inactive are the calls of the source. Unless noted, how the calls were made is not given here.

Sequence of L-lactate dehydrogenase (Plasmodium falciparum (isolate CDC / Honduras)) (Q27743 whole entry, looked up): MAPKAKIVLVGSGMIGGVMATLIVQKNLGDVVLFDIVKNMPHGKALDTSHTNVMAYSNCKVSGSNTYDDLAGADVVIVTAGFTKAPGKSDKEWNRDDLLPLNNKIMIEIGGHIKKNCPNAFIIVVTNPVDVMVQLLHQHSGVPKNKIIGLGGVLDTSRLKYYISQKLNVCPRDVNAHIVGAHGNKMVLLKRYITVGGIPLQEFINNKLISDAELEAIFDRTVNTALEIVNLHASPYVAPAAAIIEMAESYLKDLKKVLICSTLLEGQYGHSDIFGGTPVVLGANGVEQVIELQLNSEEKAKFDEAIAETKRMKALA
Sequence of Protein kinase 7 (PK7), Plasmodium falciparum 3D7 (PF3D7_0213400) (Q7YTF7 1-343): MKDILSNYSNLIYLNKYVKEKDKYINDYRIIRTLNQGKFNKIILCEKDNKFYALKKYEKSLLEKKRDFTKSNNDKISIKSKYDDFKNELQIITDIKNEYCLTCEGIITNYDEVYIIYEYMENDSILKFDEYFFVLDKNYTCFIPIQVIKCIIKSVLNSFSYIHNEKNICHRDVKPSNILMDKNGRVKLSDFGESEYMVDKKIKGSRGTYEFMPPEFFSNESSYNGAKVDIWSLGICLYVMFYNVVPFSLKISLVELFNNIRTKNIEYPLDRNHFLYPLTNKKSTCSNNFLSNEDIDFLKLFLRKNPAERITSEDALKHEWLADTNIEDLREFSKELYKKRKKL
Sequence of Calcium-dependent protein kinase 4 (Plasmodium falciparum (isolate 3D7)) (Q8IBS5 whole entry, looked up): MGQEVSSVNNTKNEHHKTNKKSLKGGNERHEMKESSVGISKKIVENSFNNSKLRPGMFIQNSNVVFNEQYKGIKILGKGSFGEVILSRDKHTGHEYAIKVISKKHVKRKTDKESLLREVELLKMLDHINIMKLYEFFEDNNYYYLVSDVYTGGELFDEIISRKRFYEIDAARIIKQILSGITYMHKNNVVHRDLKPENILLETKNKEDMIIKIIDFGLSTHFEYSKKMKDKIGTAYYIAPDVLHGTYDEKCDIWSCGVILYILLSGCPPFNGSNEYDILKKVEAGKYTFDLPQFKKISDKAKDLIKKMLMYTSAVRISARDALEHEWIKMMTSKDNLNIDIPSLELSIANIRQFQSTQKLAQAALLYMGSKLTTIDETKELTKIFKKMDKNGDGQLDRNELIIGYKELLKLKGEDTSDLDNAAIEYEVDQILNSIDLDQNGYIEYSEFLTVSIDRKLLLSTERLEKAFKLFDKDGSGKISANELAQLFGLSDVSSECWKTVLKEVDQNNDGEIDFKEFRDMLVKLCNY
Sequence of Plasmodium falciparum protein kinase 6 (PK6, PF3D7_1337100) (Q8IDW1 1-305): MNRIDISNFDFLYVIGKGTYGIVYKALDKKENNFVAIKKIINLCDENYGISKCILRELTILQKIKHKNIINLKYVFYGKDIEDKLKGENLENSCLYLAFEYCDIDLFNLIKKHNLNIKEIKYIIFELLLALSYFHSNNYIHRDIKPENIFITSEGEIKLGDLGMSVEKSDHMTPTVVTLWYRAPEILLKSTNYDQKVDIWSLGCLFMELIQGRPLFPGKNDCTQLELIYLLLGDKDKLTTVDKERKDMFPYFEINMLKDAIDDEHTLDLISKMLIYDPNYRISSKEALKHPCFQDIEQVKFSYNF
Sequence of Calcium-dependent protein kinase 1 (Plasmodium falciparum (isolate 3D7)) (P62344 whole entry, looked up): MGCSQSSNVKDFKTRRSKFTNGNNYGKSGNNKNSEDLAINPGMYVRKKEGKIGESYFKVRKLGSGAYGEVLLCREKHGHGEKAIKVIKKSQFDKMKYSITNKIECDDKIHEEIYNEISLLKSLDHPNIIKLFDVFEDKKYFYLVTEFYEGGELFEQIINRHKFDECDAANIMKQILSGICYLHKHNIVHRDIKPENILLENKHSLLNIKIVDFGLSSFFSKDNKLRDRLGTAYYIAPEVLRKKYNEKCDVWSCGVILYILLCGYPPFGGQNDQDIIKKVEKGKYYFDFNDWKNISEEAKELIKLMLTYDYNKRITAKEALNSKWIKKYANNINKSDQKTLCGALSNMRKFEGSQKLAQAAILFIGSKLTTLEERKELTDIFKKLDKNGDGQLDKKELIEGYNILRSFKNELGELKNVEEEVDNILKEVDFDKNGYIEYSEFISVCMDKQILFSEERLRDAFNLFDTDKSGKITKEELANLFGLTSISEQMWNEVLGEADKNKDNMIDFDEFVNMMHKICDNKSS

The inhibition is the change of the read-out against control, counted positive when it falls. Take `Cc1ccccc1C1CCN(C2CCC(NC(=O)/C=C/c3cccc(C(F)(F)F)c3)CC2)CC1` (stereo not given): the growth inhibition was 54% (active) in assay [1] and 100% (active) in assay [4]. Further, the inhibition was 96% (active) in assay [2] and -4% in assay [3]. Besides, the result in assay [5], in assay [6], in assay [7] and in assay [8] was inactive.

With `O=C(NC1CCN(c2ccnc3cc(Cl)ccc23)C1)c1ccccc1F` (stereo not given), the growth inhibition is 71% (active) in assay [1] and 101% (active) in assay [4]. The inhibition was 8% in assay [2] and 4% in assay [3]. Besides, the outcome in assay [5], in assay [6], in assay [7] and in assay [8] was inactive.

`NC(=O)c1ccccc1OCC(=O)Nc1cccc(-c2ccc(-c3nc4ccc(C(F)(F)F)cc4[nH]3)cc2)c1`: the values for the growth inhibition in assay [1] and in assay [4] were 17% and 92% (active), respectively. The figures for the inhibition in assay [2] and in assay [3] were 58% (active) and -2%, respectively. The result in assay [5], in assay [6], in assay [7] and in assay [8] was inactive.

Take `CC(C)CN1CCC(COc2ccc3ncn(-c4cc(O[C@H](C)c5ccccc5C(F)(F)F)c(C(N)=O)s4)c3c2)CC1`: the growth inhibition was 86% (active) in assay [1] and 97% (active) in assay [4]. Also, the inhibition in assay [2] was 46%; in assay [3] it was 7%. Also, the outcome in assay [5], in assay [6], in assay [7] and in assay [8] was inactive.

Take `N#Cc1c(N2CCCCCC2)nc(N)c2c(N)nc3c(c12)CC(=O)N3c1ccc(F)cc1`: the growth inhibition in assay [1] was 91% (active); in assay [4] it was 97% (active). The inhibition in assay [2] was -7%; in assay [3] it was -1%. Besides, the outcome in assay [5], in assay [6], in assay [7] and in assay [8] was inactive.

Turning to `CC(C)[C@H](NCC(=O)c1ccccc1)C(=O)O`, the figures for the growth inhibition in assay [1] and in assay [4] were 0% and 99% (active), respectively. For the same molecule, the results for the inhibition in assay [2] and in assay [3] were 6% and -3%, respectively. Also, the result in assay [5], in assay [6], in assay [7] and in assay [8] was inactive.

Turning to `O=C(Cn1c(CCc2cccc(F)c2F)cc(=O)c2cccnc21)N(CCN1CCCC1)Cc1ccc(-c2ccc(C(F)(F)F)cc2)cc1`, the figures for the growth inhibition in assay [1] and in assay [4] were 64% (active) and 99% (active), respectively. Further, the inhibition in assay [2] is 48%; in assay [3], -3%. Moreover, the result in assay [5], in assay [6], in assay [7] and in assay [8] was inactive.

As to `Cc1cc(C2CCN(CCCCNC(=O)c3ccc(-c4ccc(C#N)cc4)cc3)CC2)c(C)cc1O`, the growth inhibition in assay [1] and in assay [4] was 96% (active) in each case. Besides, the values for the inhibition in assay [2] and in assay [3] were 27% and 3%, respectively. The result in assay [5], in assay [6], in assay [7] and in assay [8] was inactive.

`Oc1ccc2nc(Nc3ccccc3)nc(NCCc3ccccc3)c2c1`: the growth inhibition in assay [1] and in assay [4] was 100% (active) in each case. In addition, the figures for the inhibition in assay [2] and in assay [3] were 20% and -6%, respectively. Further, the result in assay [5], in assay [6], in assay [7] and in assay [8] was inactive.

`Cc1ccc2[nH]c3ccccc3c(=O)c2c1`: the growth inhibition in assay [1] was 74% (active); in assay [4], 93% (active). Moreover, the figures for the inhibition in assay [2] and in assay [3] were -4% and -1%, respectively. Also, the result in assay [5], in assay [6], in assay [7] and in assay [8] was inactive.

On to `O=C(Cn1c(CCc2cccc(F)c2F)nc(=O)c2ccccc21)N(Cc1ccc(-c2ccc(C(F)(F)F)cc2)cc1)C1CCN(C2CCOCC2)CC1`, for which the values for the growth inhibition in assay [1] and in assay [4] were 76% (active) and 101% (active), respectively. Further, the inhibition was 97% (active) in assay [2] and -2% in assay [3]. Also, the result in assay [5], in assay [6], in assay [7] and in assay [8] was inactive.

Regarding `Cc1cc(N)c2cc(NC(=O)c3cc4ccccc4s3)ccc2n1`, the growth inhibition in assay [1] was 99% (active); in assay [4] it was 101% (active). Besides, the inhibition was 100% (active) in assay [2] and 2% in assay [3]. Also, the outcome in assay [5], in assay [6], in assay [7] and in assay [8] was inactive.

With `CC(C)COc1ccc2ccccc2c1CNCCCCCCNCc1c(OCC(C)C)ccc2ccccc12`, the growth inhibition in assay [1] was 95% (active); in assay [4], 90% (active). The values for the inhibition in assay [2] and in assay [3] were 99% (active) and 2%, respectively. Further, the result in assay [5], in assay [6], in assay [7] and in assay [8] was inactive.

For the molecule `CCCCNC(=O)[C@H](Cc1ccccc1)NC(=O)c1ccc(O)c(-c2ccc(Cl)c(Cl)c2)c1`, the growth inhibition is 97% (active) in assay [1] and 98% (active) in assay [4]. The inhibition was -8% in assay [2] and 3% in assay [3]. For the same molecule, the result in assay [5], in assay [6], in assay [7] and in assay [8] was inactive.

As to `Cc1cc(NN=Cc2ccccc2[N+](=O)[O-])c2cc(C(F)(F)F)ccc2n1`, the growth inhibition in assay [1] is 39%; in assay [4], 97% (active). For the same molecule, the inhibition in assay [2] was -5%; in assay [3], 1%. Also, the outcome in assay [5], in assay [6], in assay [7] and in assay [8] was inactive.

On to `COc1ccc(-c2nccc(NC(N)=NCc3ccccc3)n2)cc1`, for which the growth inhibition in assay [1] was 21%; in assay [4] it was 83% (active). In addition, the inhibition in assay [2] is 27%; in assay [3] it was 1%. For the same molecule, the outcome in assay [5], in assay [6], in assay [7] and in assay [8] was inactive.

As to `Cc1cccc2[nH]c(-c3ccc(-c4ccc(CNCc5ccc(CN)cc5)cc4)cc3)nc12`, the growth inhibition in assay [1] is 46%; in assay [4], 100% (active). In addition, the figures for the inhibition in assay [2] and in assay [3] were 14% and -4%, respectively. For the same molecule, the result in assay [5], in assay [6], in assay [7] and in assay [8] was inactive.

Regarding `CC1(C)N=C(NC(=O)Nc2ccc([N+](=O)[O-])cc2)N=C(N)N1OCc1cccc2ccccc12`, the growth inhibition was 21% in assay [1] and 97% (active) in assay [4]. The inhibition was 35% in assay [2] and -3% in assay [3]. In addition, the result in assay [5], in assay [6], in assay [7] and in assay [8] was inactive.

Take `CC(C)c1ccc(N2CCN(CCCCNC(=O)c3ccc(NC(=O)c4cc(Cl)cc(Cl)c4)cc3)CC2)cc1`: the growth inhibition in assay [1] was 86% (active); in assay [4] it was 101% (active). The inhibition in assay [2] is 12%; in assay [3], 8%. Also, the result in assay [5], in assay [6], in assay [7] and in assay [8] was inactive.

For the molecule `c1cn(CCCNc2ncc(-c3ccsc3)c(-c3nccs3)n2)cn1`, the growth inhibition in assay [1] was 51% (active); in assay [4], 94% (active). The inhibition in assay [2] is -11%; in assay [3], -4%. Moreover, the result in assay [5], in assay [6], in assay [7] and in assay [8] was inactive.
